From PubChem BioAssay AID1159580 (chemical genetic matrix, 2015)
Out of some 5,500 compounds screened, about 2,000 (36%) were called active. Another 18% or so got no clear call; they are omitted. No stated cut-off is given here; in the data, active means normalized growth mostly below about 0.91 (no sharp cut-off); inconclusive means no clear call, values can overlap the other calls; inactive means mostly above about 0.92. The list shows a part of the results.

Test: chemical genetic growth profiling, strain panel (AID 1159580);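 further: tested at 20 µM; growth read once vehicle control cultures reached saturation at 30 °C; 1 = growth at the plate median or of vehicle wells; lower values mean less growth of the strain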
Details: S. cerevisiae deletion strains, growth OD
[1] = locus YAL013W, strain DEP1, active compounds read low
[2] = locus YGR078C, strain PAC10, active compounds read low
[3] = locus YGR229C, strain SMI1, active compounds read low
[4] = locus YMR263W, strain SAP30, active compounds read low
[5] = locus YNL128W, strain TEP1, active compounds read low
[6] = locus YNL322C, strain KRE1, active compounds read low
[7] = locus YPL055C, strain LGE1, active compounds read low
[8] = locus YPL241C, strain CIN2, active compounds read low
[9] = locus YAL040C, strain CLN3, active compounds read low
[10] = locus YCL061C, strain MRC1 (second series), active compounds read low
[11] = locus YDR363W, strain ESC2, active compounds read low
[12] = locus YER002W, strain NOP16, active compounds read low
[13] = locus YNL175C, strain NOP13, active compounds read low
[14] = locus YNL197C, strain WHI3, active compounds read low
[15] = locus YNL224C, strain SQS1, active compounds read low
[16] = locus YOR083W, strain WHI5 (second series), active compounds read low

Measured: normalized growth

N#CC(C#N)=CNc1cccc(N)n1
inactive: [1] 0.995 | locus YBR229C, strain ROT2, active compounds read low 1.01 | locus YCL061C, strain MRC1, active compounds read low 1.04 | locus YDL101C, strain DUN1, active compounds read low 1.05 | locus YDL134C, strain PPH21, active compounds read low 1.01 | locus YDR150W, strain NUM1, active compounds read low 1.07 | locus YEL061C, strain CIN8, active compounds read low 1 | [2] 1.02 | [3] 1.02 | locus YHR030C, strain SLT2, active compounds read low 1.05 | locus YHR087W, strain rtc3, active compounds read low 0.968 | locus YJR043C, strain POL32, active compounds read low 1.03 | locus YJR075W, strain HOC1, active compounds read low 1.05 | locus YLR039C, strain RIC1, active compounds read low 1.05 | locus YLR058C, strain SHM2 (second series), active compounds read low 0.992 | locus YLR085C, strain ARP6, active compounds read low 1.03 | locus YLR262C, strain YPT6, active compounds read low 1 | locus YML094W, strain GIM5, active compounds read low 0.991 | locus YMR219W, strain ESC1, active compounds read low 1 | [4] 1.05 | [5] 1 | locus YNL153C, strain GIM3, active compounds read low 1.02 | locus YNL298W, strain CLA4 (second series), active compounds read low 1.01 | [6] 1.01 | locus YNR030W, strain Alg12, active compounds read low 1 | [7] 0.996 | [8] 1 | locus YPR135W, strain CTF4, active compounds read low 1.07

CC(N)C1CCC(C(=O)Nc2ccncc2)CC1 (centres undefined)
inactive: [9] 0.989 | [10] 1 | [11] 0.985 | [12] 0.987 | [2] 1.02 | [4] 1 | locus YMR307W, strain GAS1, active compounds read low 1.02 | [5] 1.01 | [13] 0.992 | [14] 0.99 | [15] 0.993 | [16] 1.05 | [7] 0.987 | [8] 0.996

CC(C)(CO)Cc1cc(C(C)(C)C)c(O)c(C(C)(C)C)c1
inactive: [1] 0.972 | [9] 0.927 | [10] 0.975 | [11] 1.02 | [12] 0.968 | [2] 0.978 | [3] 0.898 | [13] 0.954 | [14] 0.959 | [15] 0.962 | [6] 0.975 | [16] 0.951
